Activity calls are given as the source filed them.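 The calls were made as follows: active = inhibition above about 23% in any of six single-dose repeats (limit read from the data); inactive = the rest.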
What follows are compounds tested against Intestinal-type alkaline phosphatase (Homo sapiens) (UniProt P09923) (assay: human IAP inhibitors, confirmation, biochemical, luminescence, single concentration, uHTS hits (AID 434927;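 also: plate controls were DMSO wells with enzyme for no effect and wells lacking enzyme for full effect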)). Conditions: purified human IAP, CDP-Star luminescence, 30 min; at 8.3 µM; active compounds read high.
Chain of Intestinal-type alkaline phosphatase (Homo sapiens) (P09923 whole entry, looked up): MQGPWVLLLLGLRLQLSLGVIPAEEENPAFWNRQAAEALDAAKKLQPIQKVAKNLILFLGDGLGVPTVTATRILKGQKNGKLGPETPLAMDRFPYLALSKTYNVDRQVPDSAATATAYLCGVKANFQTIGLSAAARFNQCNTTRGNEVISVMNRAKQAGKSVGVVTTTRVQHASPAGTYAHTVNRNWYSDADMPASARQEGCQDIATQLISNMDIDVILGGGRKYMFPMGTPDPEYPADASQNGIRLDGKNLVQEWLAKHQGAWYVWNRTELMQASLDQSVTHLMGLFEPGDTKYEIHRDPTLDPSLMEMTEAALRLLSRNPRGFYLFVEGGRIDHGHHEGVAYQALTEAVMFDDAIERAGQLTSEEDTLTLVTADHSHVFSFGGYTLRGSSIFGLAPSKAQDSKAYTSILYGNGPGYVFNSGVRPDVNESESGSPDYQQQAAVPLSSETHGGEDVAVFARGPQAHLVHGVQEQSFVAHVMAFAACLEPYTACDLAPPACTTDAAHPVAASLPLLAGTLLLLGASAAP
With CC(=O)c1ccc(NC(=O)C2CCCN2S(=O)(=O)c2cccs2)cc1 (stereo unspecified) the inhibition was -85.1% (inactive). In the case of O=C(O)c1ccccc1C(=O)Nc1cc(-c2ccccc2)[nH]n1, the inhibition is reported as 61.7% (active). For CCOc1ccc(/C=N/NC(=O)c2[nH]ncc2Br)c(O)c1, the inhibition was -294% (inactive). With CC(=O)CCc1ccc(Oc2nc(-c3cccnc3)nc3ccccc23)cc1 the inhibition was 42% (active). In the case of COc1ccc(NC(=O)CCN2CCN(S(=O)(=O)c3cc(Cl)ccc3OC)CC2)cc1, the inhibition is reported as 35.6% (active). In the case of Cc1[nH]n(-c2nc(-c3ccccc3)cc(=O)[nH]2)c(=O)c1CCO, the inhibition is reported as 47.5% (active). C=CCn1c(O)c(N=Nc2ccccc2O)c2ccccc21 was tested, and the inhibition was 36.2% (active). In the case of Cc1ccc(NC(=O)c2ccncc2)cc1[N+](=O)[O-], the inhibition is reported as 53.7% (active). With C=CCN1C(=O)C2(NNc3ccccc3O2)c2ccccc21 (stereo unspecified) the inhibition was -92.8% (inactive). With O=C(O)COn1c(-c2ccc(Cl)cc2)nc2ccc(Cl)cc21 the inhibition was 26.6% (active). CC(/C=N/NC(=O)CCn1nnc2ccccc21)=C\c1ccccc1 was tested, and the inhibition was -88.8% (inactive). Cc1ccc(O)c(N/C=C/C(=O)c2ccc(F)cc2)c1 was tested, and the inhibition was -120% (inactive). For Cc1cc(C(=O)NC2CC(C)(C)Cc3c2cnn3-c2ccccc2)n[nH]1 (stereo unspecified), the inhibition was 62.1% (active). In the case of CN(Cc1ccccc1)C(=O)Nc1ccc(Cl)cc1, the inhibition is reported as -58.7% (inactive). For CSCCC(NS(=O)(=O)c1ccccc1F)C(=O)NNC(=O)c1csc(N2CCOCC2)n1 (stereo unspecified), the inhibition was 72.3% (active). With CN1CCN(CCNC(=O)Cn2c(=O)c3cccn3c3ccc(F)cc32)CC1 the inhibition was 35.4% (active).
